We go through eleven molecules from PubChem BioAssay (EPA / NIEHS).

Results filed as inconclusive are left out. Activity calls are given as the source filed them. Rule for the calls, unless noted: active = hit-call score of the fitted dose curve at least 0.9, where 1 is the maximum; inactive = score below 0.9.

Test [1] can be described thus: ACEA_ER_80hr: ACEA Biosciences xCELLigence Real-Time Cell Analysis on Estrogen Receptor Agonism for Proliferation (AID 2282667; active = hit-call score of the fitted dose curve at least 0.9, where 1 is the maximum). To be noted: T47D proliferation, impedance (xCELLigence), 80 h. In a few lines: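 Real-time electrical impedance tracked growth of the human breast line T47D, with the 80 h post-dosing value used. Dosing spanned eight 1:4 steps down from a 100 uM final top concentration, run in duplicate.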

Test [2] can be described thus: APR_HepG2_CellCycleArrest_24hr: Apredica 24-hour HepG2 Assay for Cell Cycle Arrest (AID 2282905).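 Note: cell cycle arrest scored as ratio of 2N to 4N nuclear DNA content.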 To be noted: imaging, actives raise or lower the signal. In a few lines:
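HepG2 cells were exposed to compounds at 0.39–200 uM (ten concentrations, duplicate) in 0.5% v/v DMSO for 24 hr. After formaldehyde fixation and Triton permeabilization, Hoechst 33342-stained nuclei were imaged at 20x; DNA content was quantified, with bidirectional fitting against DMSO.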

Test [3] in a line: APR_HepG2_NuclearSize_24hr: Apredica 24-hour HepG2 Assay for Nuclear Size (AID 2282907). To be noted: high-content imaging, actives raise or lower the signal. In a few lines: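 HepG2 human liver cells were exposed for 24 hr to compounds at 0.39–200 uM (ten concentrations, duplicate) in 0.5% v/v DMSO. They were then formaldehyde-fixed, Triton-permeabilized and Hoechst 33342-stained, and nuclear diameter was imaged at 20x. Bidirectional fits were made against DMSO.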

Test [4] can be described thus: APR_HepG2_CellLoss_24hr: Apredica 24-hour HepG2 Assay for Cell Loss (AID 2282908).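 For AC50: fit in both directions so a hit may be cell loss or gain.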 As to conditions: high-content imaging. In a few lines: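 Compounds were tested at 0.39–200 uM in duplicate with 0.5% v/v DMSO final. Cells were then fixed in 3.7% formaldehyde, Hoechst 33342 nuclei were imaged at 20x by HCS, and cell number was fitted bidirectionally against DMSO.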

A short description of test [5]: APR_HepG2_MicrotubuleCSK_24hr: Apredica 24-hour HepG2 Assay for Microtubule CSK Stabilty (AID 2282909). To be noted: HepG2 microtubule cytoskeleton imaging, actives raise or lower the signal. The method in brief:
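HepG2 cells exposed 24 h to compounds at 0.39–200 uM (duplicate, 0.5% v/v DMSO final), then fixed, permeabilized and immunostained for alpha-tubulin with Hoechst 33342. Cytoskeleton imaged at 20x; bidirectional fit versus DMSO baseline.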

A short description of test [6]: APR_HepG2_MitoticArrest_24hr: Apredica 24-hour HepG2 Assay for Mitotic Arrest (AID 2282910). To be noted: high-content imaging, actives raise or lower the signal. In a few lines: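 HepG2 cells, 24 h exposure at 0.39-200 uM (10 concentrations, duplicate, 0.5% DMSO). Fixed, stained for phospho-histone H3 with Hoechst; imaged by high-content microscopy, bidirectional fit versus DMSO.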

A short description of test [7]: APR_HepG2_MitoMembPot_24hr: Apredica 24-hour HepG2 Assay for Mitochondrial Membrane Potential (AID 2282911). To be noted: imaging, actives raise or lower the signal. The method in brief:
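Cells are dosed for 24 hr across 0.39 to 200 uM with solvent held at 0.5% DMSO. They are then stained with 250 nM MitoTracker Red CMXRos for 30 min, fixed in 3.7% formaldehyde and imaged.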

Test [8] in a line: APR_HepG2_p53Act_24hr: Apredica 24-hour HepG2 Assay for p53 Activation (AID 2282913).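 Note: p53 protein immunofluorescence averaged per cell in HepG2 with Hoechst nuclei.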 As to conditions: high-content imaging, actives raise or lower the signal. The method in brief: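 Human HepG2 liver cells; 24 hr cpd treatment, 0.39–200 uM, 0.5% DMSO final. Fixed in 3.7% formaldehyde, permeabilized with 0.5% Triton X-100, stained with anti-p53/Cy5 plus Hoechst 33342. Six images per well at 20x; gain or loss vs DMSO.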

Test [9] is described as follows: APR_HepG2_CellCycleArrest_72hr: Apredica 72-hour HepG2 Assay for Cell Cycle Arrest (AID 2282914). As to conditions: high-content imaging, actives raise or lower the signal. In a few lines: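 Read-out is Hoechst-stained nuclear DNA content measured by automated fluorescence imaging (20x, six images per well), fitted in both directions relative to DMSO. Human HepG2 liver cells received 0.39–200 uM compound for 72 hr at 0.5% v/v DMSO.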

A short description of test [10]: APR_HepG2_CellLoss_72hr: Apredica 72-hour HepG2 Assay for Cell Loss (AID 2282915). As to conditions: high-content imaging. The method in brief:
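HepG2 cells exposed 72 h to compound at 0.39–200 uM (10 concentrations, duplicate) in 0.5% DMSO. Fixed with 3.7% formaldehyde and Hoechst 33342-stained. Imaged at 20x; nuclear count gives cell number, fitted bidirectionally versus DMSO.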

Test [11] in a line: APR_HepG2_P-H2AX_72hr: Apredica 72-hour HepG2 Assay for H2AX Phosphorylation (AID 2282916).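 Note: phospho-histone H2A.x immunostain intensity per cell marking DNA damage.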 As to conditions: imaging, actives raise or lower the signal. The method in brief:
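HepG2 human liver cells were exposed for 72 hr to compounds at 0.39–200 uM (10 concentrations, duplicate per plate) in 0.5% v/v DMSO. Fixed, permeabilized cells were immunolabeled for phospho-histone H2A.x with Hoechst 33342 and imaged by HCS fluorescence; bidirectional fit versus DMSO.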

Test [12] is described as follows: APR_HepG2_MitoMembPot_72hr: Apredica 72-hour HepG2 Assay for Mitochondrial Membrane Potential (AID 2282917). As to conditions: imaging, actives raise or lower the signal. The method in brief: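 HepG2 cells dosed 72 hr with compound at 0.39–200 uM in duplicate, 0.5% v/v DMSO final. Mitochondria stained with 250 nM MitoTracker Red CMXRos for 30 min before formaldehyde fixation, imaged by high-content fluorescence; bidirectional fit versus DMSO.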

Test [13] can be described thus: APR_HepG2_MicrotubuleCSK_72hr: Apredica 72-hour HepG2 Assay for Microtubule CSK Stabilty (AID 2282919). As to conditions: HepG2 microtubule cytoskeleton, high-content imaging, actives raise or lower the signal. The method in brief:
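HepG2 cells were exposed 72 hr to compound at 0.39–200 uM in duplicate (0.5% DMSO final), then fixed and permeabilized. Alpha-tubulin immunofluorescence was imaged by high-content microscopy, with bidirectional fitting against DMSO and taxol as positive control.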

A short description of test [14]: APR_HepG2_P-H2AX_24hr: Apredica 24-hour HepG2 Assay for H2AX Phosphorylation (AID 2282920). As to conditions: high-content imaging, actives raise or lower the signal. The method in brief:
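HepG2, 24 hr, cpd 0.39–200 uM (10 conc, duplicate), DMSO 0.5% v/v final. Fix 3.7% formaldehyde, Triton X-100 permeabilize, anti-phospho-H2A.x 1:200 + Hoechst 2 ug/mL. Imaged, bidirectional fit vs DMSO.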

Test [15] in a line: APR_HepG2_StressKinase_72hr: Apredica 72-hour HepG2 Assay for Stress Kinase (AID 2282921). To be noted: HepG2 stress kinase (phospho-c-Jun) imaging, actives raise or lower the signal. The method in brief:
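Cells were exposed for 72 h to ten concentrations (0.39–200 uM, duplicate) at 0.5% v/v DMSO final, then fixed with 3.7% formaldehyde, permeabilized and immunostained for phospho-c-Jun (Cy3 secondary) with Hoechst nuclear counterstain.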

Test [16] is described as follows: APR_HepG2_StressKinase_24hr: Apredica 24-hour HepG2 Assay for Stress Kinase (AID 2282922). As to conditions: HepG2 stress kinase (phospho-c-Jun) imaging, actives raise or lower the signal. The method in brief:
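HepG2 cells exposed 24 h to 0.39–200 uM compound in duplicate (0.5% v/v DMSO final). Cells fixed in 3.7% formaldehyde, permeabilized and immunostained for phospho-c-Jun; read by high-content fluorescence imaging, fitted bidirectionally against DMSO.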

Test [17] is described as follows: APR_HepG2_p53Act_72hr: Apredica 72-hour HepG2 Assay for p53 Activation (AID 2282923).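 Note: average cellular p53 protein immunofluorescence intensity in HepG2 cells.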 As to conditions: high-content imaging, actives raise or lower the signal. The method in brief: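 Cells were dosed for 72 hr with compounds at 0.39–200 uM in duplicate (final DMSO 0.5% v/v), then fixed in 3.7% formaldehyde, permeabilized with Triton X-100 and immunostained for p53 (Cy5) with Hoechst 33342 nuclear counterstain.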

Test [18] can be described thus: APR_HepG2_MitoMass_72hr: Apredica 72-hour HepG2 Assay for Mitochondrial Mass (AID 2282924).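 Note: MitoTracker Red CMXRos stain intensity per cell imaged as mitochondrial mass.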 To be noted: high-content imaging, actives raise or lower the signal. In a few lines: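 HepG2 cells dosed 72 hr at 0.39–200 uM (0.5% DMSO), in duplicate. MitoTracker Red CMXRos 250 nM loaded 30 min before formaldehyde fixation; high-content fluorescence imaging, bidirectional fit versus DMSO.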

Regarding `CCCCN(CCCC)N=O`, the outcome in [1], in test [2], in test [3], in [4], in test [5] and in test [6] was inactive. Further, the result in test [7], in test [8], in test [9], in [10], in [11] and in test [12] was inactive. The molecule was classed as inactive in test [13], in [14], in [15], in test [16], in test [17] and in test [18].
Consider `CC(Cc1ccc(OCC(=O)O)cc1)NCC(O)c1csc(C(F)(F)F)n1` (configuration not stated), for which the outcome in test [1], in [2], in test [3], in test [4], in test [5] and in test [6] was inactive. Moreover, the outcome in [7], in test [8], in test [9], in test [10], in test [11] and in [12] was inactive. Moreover, the molecule was called inactive in [13], in test [14], in test [15], in [16] and in test [17].
`Cc1ccc([N+](=O)[O-])cc1C`: the outcome in [1], in test [2], in [3], in test [4], in test [5] and in [6] was inactive. In addition, the call in test [7], in test [9], in test [10], in test [11], in test [12] and in test [13] was inactive. Besides, the outcome in test [14], in test [15] and in test [16] was inactive.
In general, AC50 refers to the midpoint of the concentration-response curve, whichever way the signal moves. For `ClC1=C(Cl)C2(Cl)C3C(Cl)C(Cl)CC3C1(Cl)C2(Cl)Cl` (configuration not stated), the result in test [1], in [3], in test [7] and in test [9] was inactive. Further, the AC50 in test [2] was 27.8 µM (active); in [4] it was 69.4 µM (active); in [5], 156 µM (active); in test [6], 65.1 µM (active); in test [8] it was 82.6 µM (active); in [10], 60.9 µM (active). Also, the AC50 is 108 µM (active) in test [11]; 27.1 µM (active) in test [12]; 98.6 µM (active) in test [13]; 72.8 µM (active) in [14]; 109 µM (active) in [15]; 96.7 µM (active) in test [16]. In addition, the AC50 in test [17] was 98.4 µM (active).
As for `Nc1cc2c3c(c1)C(c1ccccc1)=N[C@@H](NC(=O)c1cccnc1)C(=O)N3CC2`, the call in test [1], in test [2], in [3], in [4], in test [5] and in test [6] was inactive. The outcome in [7], in test [9], in [10], in test [11], in [12] and in test [13] was inactive. Further, the molecule was classed as inactive in [14], in test [15] and in [16].
In the case of `CCC(C)(C)c1ccc(O)cc1`, the AC50 is 2.14 µM (active) in test [1]; 109 µM (active) in test [4]; 107 µM (active) in test [6]; 100 µM (active) in test [7]; 109 µM (active) in [8]; 108 µM (active) in test [9]. Besides, the figures for the AC50 in test [10], in test [12] and in test [17] were 108 µM (active), 56.4 µM (active) and 105 µM (active), respectively. Also, the outcome in test [2], in test [3], in test [5], in test [11], in [13] and in test [14] was inactive. Moreover, the molecule was classed as inactive in test [15] and in [16].
Consider `ClC(Cl)(Cl)c1ccccc1`, for which the molecule was classed as inactive in test [1], in [2], in test [3], in test [4], in test [5] and in test [6]. For the same molecule, the call in [7], in test [8], in [9], in test [10], in test [11] and in test [12] was inactive. In addition, the molecule was classed as inactive in test [13], in [14], in test [15], in test [16] and in test [17].
Turning to `CCOc1ccc(C(C)(C)COCc2cccc(Oc3ccccc3)c2)cc1`, the molecule was called inactive in test [1], in test [2], in test [3], in [4], in [5] and in test [6]. Moreover, the molecule was classed as inactive in test [7], in test [8], in [11], in test [12], in test [13] and in test [14]. For the same molecule, the outcome in [15], in [16] and in [17] was inactive. Moreover, the AC50 in [9] was 85.5 µM (active); in test [10] it was 68.3 µM (active).
Consider `CC(C)(C)c1ccc(O)cc1`, for which the AC50 in [1] is 10.5 µM (active). In addition, the outcome in [4], in test [6], in [7], in test [8], in test [10] and in test [11] was inactive. Also, the call in test [12], in test [14], in test [15], in test [16] and in [17] was inactive.
On to `c1cc2c3c(cccc3c1)CC2`, for which the molecule was called inactive in test [1], in test [2], in [3], in test [4], in [5] and in test [6]. The call in test [7], in test [8], in [9], in [10], in [11] and in test [14] was inactive. The molecule was classed as inactive in test [15], in test [16] and in test [17].
On to `CCOS(=O)(=O)OCC`, for which the outcome in test [1], in test [2], in test [3], in test [4], in test [5] and in [6] was inactive. For the same molecule, the call in [7], in test [8], in [9], in test [10], in [11] and in [12] was inactive. Also, the outcome in [13], in test [14], in test [15], in test [16] and in [17] was inactive.
